Laboratory results: the supplement of paper PMC12350171
Structures can show the parent of a compound that is named as a salt.

What follows are compounds tested on S. enterica typhimurium WT (assay: growth AUC normalised to DMSO control (median) (fraction of control); higher = less growth inhibition, active = hit call of the paper). Settings: 20 µM;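 active = normalised median growth AUC below 0.1 of DMSO control; inactive = AUC 0.1 or higher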.
Outline: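 For normalised area under the curve, growth curves were truncated at entry into stationary phase, integrated by the trapezoidal rule and divided against vehicle wells on the same plate. The curves came from strains passaged twice overnight without oxygen and then grown in mGAM in 96-well plates at a starting OD578 of 0.01. Each well held an approved-drug library compound at 20 μM with 1% DMSO, and OD578 was read hourly for 24 h in an anaerobic incubator. Values are medians of three biological replicates.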
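Further: active when median AUC fell below 0.1.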

Row | Compound | growth AUC normalised to DMSO control
1 | C[C@H]1[C@H](OC(=O)CCC(=O)O)O[C@@H]2O[C@@]3(C)CC[C@H]4[C@H](C)CC[C@@H]1[C@@]24OO3 [Artesunate] | 1 (inactive)
2 | CN1CC(O)c2cc(N=NC(N)=O)c(O)cc21 (configuration not stated) [Carbazochrome] | 0.999 (inactive)
3 | CN[C@@H]1[C@@H](O[C@H]2O[C@H](CO)[C@@H](N)[C@H](O)[C@H]2O)OC2C[C@@H](N)[C@@H](O[C@H]3[C@H](O)[C@@H](O)[C@H](N)C[C@@H]3N)OC2[C@@H]1O (some centres not stated) [Apramycin] | 1.01 (inactive)
4 | O=C1[C@H](CC[C@H](O)c2ccc(F)cc2)[C@@H](c2ccc(O)cc2)N1c1ccc(F)cc1 [Ezetimibe] | 1 (inactive)
5 | C=C(CC)C(=O)c1ccc(OCC(=O)O)c(Cl)c1Cl [Ethacrynic acid] | 1 (inactive)
6 | O=C(C1CCCCC1)N1CC(=O)N2CCc3ccccc3C2C1 (configuration not stated) [Praziquantel] | 1.01 (inactive)
7 | CC#CCn1c(N2CCC[C@@H](N)C2)nc2c1c(=O)n(Cc1nc(C)c3ccccc3n1)c(=O)n2C [Linagliptin] | 1 (inactive)
8 | Nc1c(CC(=O)O)cccc1C(=O)c1ccc(Br)cc1 [Bromfenac] | 1.01 (inactive)
9 | Cn1c(=O)c2nc[nH]c2n(C)c1=O [Theophylline monohydrate] | 1.01 (inactive)
10 | Cc1cc2nc3c(=O)[nH]c(=O)nc-3n(C[C@H](O)[C@H](O)[C@H](O)CO)c2cc1C [Riboflavine] | 1 (inactive)
11 | COC1=CC(=O)C[C@@H](C)[C@]12Oc1c(Cl)c(OC)cc(OC)c1C2=O [Griseofulvin] | 1 (inactive)
12 | CC(C)NC[C@H](O)COc1cccc2ccccc12 [(S)-(-)-Propranolol hydrochloride] | 0.989 (inactive)
13 | CCCCCCOc1ccccc1C(N)=O [Exalamide] | 1 (inactive)
14 | CN/C(=N\CCSCc1nc[nH]c1C)NC#N [Cimetidine] | 1 (inactive)
15 | Cc1ncc([N+](=O)[O-])n1CCO [Metronidazole] | 1.04 (inactive)
16 | N=C(N)c1ccc(OCCCCCOc2ccc(C(=N)N)cc2)cc1 [Pentamidine isethionate] | 0.999 (inactive)
17 | Cc1cc(/C=C/c2ccc3cc(N(C)C)ccc3[n+]2C)c(C)n1-c1ccccc1 [Pyrvinium pamoate] | 1.02 (inactive)
18 | COc1cc(NS(=O)(=O)c2ccc(N)cc2)ncn1 [Sulfamonomethoxine] | 0.955 (inactive)
19 | COc1cc([C@@H]2c3cc4c(cc3[C@@H](O[C@@H]3O[C@@H]5CO[C@@H](C)O[C@H]5[C@H](O)[C@H]3O)[C@H]3COC(=O)[C@H]23)OCO4)cc(OC)c1O [Etoposide] | 1 (inactive)
20 | Cc1ncc(C[n+]2csc(CCO)c2C)c(N)n1 [Thiamine hydrochloride] | 0.998 (inactive)
21 | O=c1[nH]cnc2c1ncn2[C@H]1CC[C@@H](CO)O1 [Didanosine] | 0.992 (inactive)
22 | CN1CCC[C@@H]1Cc1c[nH]c2ccc(CCS(=O)(=O)c3ccccc3)cc12 [Eletriptan] | 0.987 (inactive)
23 | Cc1ccc(/C(=C\CN2CCCC2)c2ccccn2)cc1 [Triprolidine hydrochloride] | 1 (inactive)
24 | OC[C@H]1O[C@@H](n2cnc3cncnc32)[C@H](O)[C@@H]1O [Nebularine] | 1 (inactive)
25 | CCOc1ccc(NC(=O)CC(C)O)cc1 (configuration not stated) [Bucetin] | 1 (inactive)
26 | CO[C@@H]1[C@@H](OC(N)=O)[C@@H](O)[C@H](Oc2ccc3c(O)c(NC(=O)c4ccc(O)c(CC=C(C)C)c4)c(=O)oc3c2C)OC1(C)C [Novobiocin sodium salt] | 0.999 (inactive)
27 | O=C1C(=O)c2ccccc2C(O)=C1C1CCC(c2ccc(Cl)cc2)CC1 (configuration not stated) [Atovaquone] | 0.992 (inactive)
